Compound activity deposited in PubChem BioAssay by National Center for Advancing Translational Sciences (NCATS).
TR SRC2 fluor cs: Total Fluorescence Counterscreen for Inhibitors of the Interaction of Thyroid Hormone Receptor and Steroid Receptor Coregulator 2 | TRb/SRC2 Texas Red total fluorescence interference | Potency, µM (highest dose often 106 µM) | 0.29% of 280,000 active | AID 1479, 2009; active = well fitted curve in either direction with a large enough effect; inconclusive = small, poorly fitted or top-dose-only effect
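Human TRβ ligand-binding domain (0.6 uM) and Texas Red SRC2 peptide (20 nM) in Tris buffer with 1 uM T3 and 5% DMSO were incubated with pinned compound for 5 hr at ambient temperature. Total fluorescence was computed as S + 2P (555/632 nm).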
Tau fluor counter: Counterscreen qHTS for Inhibitors of Tau Fibril Formation, Fluorescence Polarization; tau K18 P301L Alexa594 fluorescence, heparin fibrillization; Potency, µM (series often up to 57.7 µM); 0.93% of 280,000 active; AID 1463, 2008; note: nearly all actives have a fitted effect of over 55% in size
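Human K18 P301L tau (15 uM unlabeled plus 0.24 uM Alexa 594-labeled, final) in 100 mM sodium acetate pH 7 was mixed with compound and 20 uM heparin and incubated 6 hr at 37 C.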
Tau ThT inhib: qHTS for Inhibitors of Tau Fibril Formation, Thioflavin T Binding. 2.1% of 270,000 active. AID 1460, 2008. Potency, µM (highest dose often 57.4 µM), actives largely listed as inhibitors. Microtubule-associated protein tau (Homo sapiens), P10636. recombinant tau K18 P301L, heparin-induced fibrillization, ThT fluorescence; note: nearly all actives have a fitted effect of over 55% in size
Target sequence (P10636 561-689 P618L limits assumed): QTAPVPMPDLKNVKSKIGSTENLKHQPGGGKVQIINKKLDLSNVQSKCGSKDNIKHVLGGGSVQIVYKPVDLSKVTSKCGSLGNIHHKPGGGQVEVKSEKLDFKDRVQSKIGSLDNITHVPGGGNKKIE
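Recombinant human tau K18 fragment […] carrying P301L, 15 uM unlabeled plus 0.24 uM Alexa 594-labeled, was fibrillized with 20 uM heparin in 100 mM sodium acetate pH 7 for 6 hr at 37 C; 30 uM ThT fluorescence read after 1 hr.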
PNC assembly inh: High Content Assay for Compounds that inhibit the Assembly of the Perinucleolar Compartment; PC3M PTB-GFP, PNC prevalence imaging, 16 h; active compounds read low; activity change (PNC), negative = inhibition, % at 10 µM; 3.1% of 140,000 active; AID 2417, 2010;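 active = readout at or below -70, meaning at least 70% loss of cells showing the perinucleolar compartment, a nuclear body marking cancer cells; inconclusive = readout between -30 and a set limit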
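PC3M cells stably expressing PTB-GFP, 750–1000 cells/well, treated 16 h at 37 °C with compound (23 nl of library stock), in duplicate. After paraformaldehyde fixation and Hoechst stain, imaged at 20x; PNC prevalence scored by image analysis.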
Tau fibril FP: qHTS for Inhibitors of Tau Fibril Formation, Fluorescence Polarization | 0.39% of 280,000 active | Potency, µM (top dose mostly 57.7 µM), actives largely listed as inhibitors | K18 P301L tau heparin fibrillization, Alexa594 FP, 6 h | AID 1468, 2008 | Microtubule-associated protein tau (Homo sapiens), P10636; note: nearly all actives have a fitted effect of over 55% in size
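Heparin (20 uM) drove fibril formation of recombinant tau K18 P301L, 15 uM unlabeled with 0.24 uM Alexa 594 label, for 6 hr at 37 C in 100 mM sodium acetate pH 7. Fluorescence polarization (555/632 nm) read 1 hr after 30 uM ThT.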
TRb-SRC2 inh: qHTS for Inhibitors of the Interaction of Thyroid Hormone Receptor and Steroid Receptor Coregulator 2; Potency, µM (series often up to 106 µM), usual class: inhibitors; TRbeta-SRC2 peptide binding, fluorescence polarization; receptor liganded with 1 µM T3; AID 1469, 2008; Thyroid hormone receptor beta (Homo sapiens), P10828; 0.065% of 280,000 active; note: nearly all actives have a fitted effect of over 50% in size
Target sequence (P10828 whole entry, looked up): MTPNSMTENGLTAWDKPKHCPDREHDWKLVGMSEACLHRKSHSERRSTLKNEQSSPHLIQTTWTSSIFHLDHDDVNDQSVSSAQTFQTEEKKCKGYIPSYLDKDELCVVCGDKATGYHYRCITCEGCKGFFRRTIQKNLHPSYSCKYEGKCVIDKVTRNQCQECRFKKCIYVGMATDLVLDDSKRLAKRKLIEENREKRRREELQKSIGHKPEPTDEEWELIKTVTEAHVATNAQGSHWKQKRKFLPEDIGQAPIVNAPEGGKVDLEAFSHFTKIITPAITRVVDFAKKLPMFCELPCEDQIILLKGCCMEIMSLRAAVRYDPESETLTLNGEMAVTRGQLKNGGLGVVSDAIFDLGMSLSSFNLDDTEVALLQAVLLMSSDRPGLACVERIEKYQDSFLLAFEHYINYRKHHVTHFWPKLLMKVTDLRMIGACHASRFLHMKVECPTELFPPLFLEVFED
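Each compound concentration gave % activity, normalized to unbound and bound Texas Red SRC2 controls, from polarization read after 5 hr ambient incubation with T3-loaded human TRb LBD.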
A number is an active result; 0 = inactive; ? = inconclusive; - = no result given; [ ] = another dose, or the depositor's remark. An excerpt weighted towards active compounds, which were near 4.6% of everything screened. Unless noted, calls come from the whole dose curve; as a rule, active = well fitted curve in the direction sought with a large enough effect; inconclusive = small, poorly fitted or top-dose-only effect, or another doubt; inactive = no such curve, though single readings can be large; an effect the other way counts as inactive or inconclusive.

SMILES	TR SRC2 fluor cs	Tau fluor counter	Tau ThT inhib	PNC assembly inh	Tau fibril FP	TRb-SRC2 inh
CCOC(=O)c1c(C)nc2sc3c(c2c1-c1ccc(OC)cc1)NC(c1ccccc1)NC3=O (stereo not drawn)	0	0	0	-83	0	0
COc1ccc(CNS(=O)(=O)c2cc(C(=O)Nc3cc(Cl)cc(Cl)c3)ccc2F)cc1	0	3.5µM[quencher]	0	-	3.5µM	0
Cc1ccc2cc(C#N)c(SCC(=O)NCc3ccco3)nc2c1	0	0	?	-82.4	0	0
CCOC(=O)c1cccc(NC(=O)Cn2c(=O)c3cccn3c3ccccc32)c1	0	?	?	-	13µM	0
CCC(=O)Nc1ccc(/C=C(\C(C)=O)C(=O)c2ccccc2)cc1	0	0	0	-	0	0
CCOc1ccc(CNC(=O)c2cnc3sc(N4CCOCC4)nn3c2=O)cc1OC	1995µM[quencher]	0	0	-	0	?
O=C(c1ccc(Nc2nc3ccccc3n3nnnc23)cc1)N1CCN(c2cccc(C(F)(F)F)c2)CC1	0	0	0	-	0	0
COc1ccc2nc(Nc3sc4c(c3C(N)=O)CCCC4)sc2c1	?	?	7.08µM	0	0	0
CCCCn1c(SCC(=O)N2c3ccccc3Sc3ccccc32)nc2c1c(=O)n(C)c(=O)n2C	0	0	0	0	0	0
O=C(O)CN(c1ccccc1)C1SC(=O)NC1=O (stereo not drawn)	0	0	0	0	0	0
Cc1cc(C)n(-c2ccc(C(=O)OCC(=O)Nc3cc(Cl)ccc3[N+](=O)[O-])cc2)n1	0	0	0	0	0	0
COc1cc(C(=O)O/N=C2/C=C(C)C(=O)C=C2C)cc(OC)c1OC	0	0	?	0	0	0
Cc1ccc(/C=N/Nc2nc3ccccc3s2)o1	0	14µM[quencher]	?	0	?	0
COc1ccc(-n2c(Cc3cccn3C)nnc2SCC(=O)Nc2nccs2)cc1	0	0	0	-114	0	0
O=C(Nc1cc(-c2cccc(Cl)c2)nn1-c1ccccc1)c1ccccc1F	0	?	0	-	?	0
CCOc1ccc(C2c3[nH]c4ccccc4c3CCN2C(=O)CSc2ccccc2)cc1 (stereo not drawn)	2.8µM[quencher]	0	0	-	0	0
O=C(CCc1ccccc1)NC(c1cccs1)c1cc(Cl)c2cccnc2c1O (stereo not drawn)	0	0	0	-	0	0
CC(=O)Nc1c(F)cc(Br)cc1F	0	0	0	-	0	0
CCOC(=O)CSc1nc2ccccc2n1CC(=O)NC(C)(C)C	0	0	0	?	0	0
Cn1cnc2c(=O)oc3ccc(S(=O)(=O)N4CCN(c5ccccc5)CC4)cc3c21	0	0	0	-	0	0
CC(C)CNc1oc(-c2ccco2)nc1C#N	0	0	0	-100	0	0
Cc1nc(N)sc1-c1csc(NCc2ccccc2)n1	0	?	20µM	0	?	0
CCOCCCNc1nc2c(C)cccn2c(=O)c1/C=C1\SC(=S)N(C(C)CC)C1=O (stereo not drawn)	0	0	?	-	22.4µM	0
CCOc1ccccc1NC(=O)C(CC)n1c(C(=O)OC)cc2occc21 (stereo not drawn)	0	0	0	-	0	0
CCOC(=O)c1ccc(N2CSC3=C(C#N)C(c4cccs4)CC(=O)N3C2)cc1 (stereo not drawn)	0	0	?	0	?	0
SMILES	TR SRC2 fluor cs	Tau fluor counter	Tau ThT inhib	PNC assembly inh	Tau fibril FP	TRb-SRC2 inh
Cc1ccc(CN(Cc2ccco2)C(=O)COc2cccc(C)c2C)o1	0	0	0	-	0	0
Cc1ccc(S(=O)(=O)N2c3ccccc3OCC2c2ccccc2)cc1 (stereo not drawn)	0	0	0	-100	0	0
CC(Sc1nnnn1-c1ccccc1)C(=O)Nc1ccccc1-c1ccccc1 (stereo not drawn)	0	0	0	-134	0	0
Cc1ccc(/C=C2\S/C(=N/S(=O)(=O)c3cccs3)NC2=O)cc1	0	0	0	-	0	0
O=C(Nc1ccc(N2CCOCC2)cc1)c1cc2c(s1)CCCCC2	0	?	10µM	-	0	0
NN/C(=C\[N+](=O)[O-])Nc1ccccc1	0	?	?	-	0	0
O=C(Nn1c(O)c(C=C2N=c3ccccc3=N2)sc1=S)c1ccccc1Cl	0	18µM[quencher]	11µM	0	?	0
CC(C)CN(CC(C)C)CC(O)Cn1cc(/C=C/C(=O)c2ccccc2)c2ccccc21 (stereo not drawn)	0	?	?	-	?	0
Cc1cc(/C=N/NC(=O)c2nn(C)cc2Cl)c(C)n1-c1cccc(Br)c1	0	0	0	0	0	0
O=C(Cn1c(SCC(=O)N2CCCc3ccccc32)nc2ccccc21)N1CCCC1	0	0	0	-100.0	0	0
NC(=O)c1ccccc1N/C=C/C(=O)c1cccs1	0	0	?	-93.8	0	0
CCOC(=O)N1CCC(n2c(SCC(=O)N3CCC(C)CC3)nc3ccccc3c2=O)CC1	0	0	?	?	0	0
COc1cc(Nc2ccccn2)cc(C(=O)Nc2cccc(C(F)(F)F)c2)c1	0	14µM[quencher]	0	-	0	0
O=C(CCc1nc2ccccc2s1)c1ccccc1	0	0	0	0	0	0
CC(=O)N1/C(=C/c2ccc(N(C)C)cc2)C(=O)c2ccccc21	0	10µM[quencher]	10µM	-	0	0
Cc1ccc(S(=O)(=O)Nc2ccc(S(=O)(=O)Nc3ncccn3)cc2)cc1	0	0	0	?	0	0
COc1ccccc1NC(=O)COc1ccc(/C=N/n2cnnc2)cc1OC	0	0	?	0	0	0
Clc1ccc2nnnc(-c3ccccc3)c2c1	0	0	?	-98	0	0
COCCOC(=O)C1=C(C)NC(=O)NC1c1cn(-c2ccccc2)nc1-c1cccs1 (stereo not drawn)	0	0	0	0	0	0
